Compound activity: PubChem BioAssay, National Center for Advancing Translational Sciences (NCATS)
Compounds with a hit are over-represented: about 19% of the library has one in this group of screens.
TDP1 cell noCPT: qHTS for Inhibitors of human tyrosyl-DNA phosphodiesterase 1 (TDP1): qHTS in cells in absence of CPT; Potency, µM (series often up to 46.2 µM), actives largely listed as inhibitors; 420,000 compounds, 15% hits; DT40 Tdp1-/- hTDP1 cells, no CPT, ATP luminescence, 48 h; also: nearly all actives have a fitted effect of over 55% in size
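Growth of hTDP1-complemented DT40 Tdp1-knockout cells is measured by ATP luminescence after at least 48 hr compound exposure at 37 °C, with DMSO substituting for the 20 nM CPT used in the parallel screen.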
HepG2 viability: qHTS for Inhibitors of TGF-b: Cytotox Counterscreen; AID 588856, 2011; HepG2 CAGA-GFP viability, ATP luminescence, 18 h; 410,000 compounds, 0.76% hits; Potency, µM (titrated, usually from 46.1 µM), usual class: cytotoxic
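CellTiter-Glo luminescence gave cytotoxicity after 18 hours at 37 degrees C. The cells were HepG2 CAGA-GFP in 1% FBS DMEM, stimulated with 500 pg/mL TGF-beta after compound addition. %Activity was normalised to no-cell wells (complete cell-killing) and DMSO (no toxicity), and curves were fitted and classified.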
TDP1 cell CPT: qHTS for Inhibitors of human tyrosyl-DNA phosphodiesterase 1 (TDP1): qHTS in cells in presence of CPT | Potency, µM (doses to about 46.2 µM), usual class: inhibitors | chicken DT40 Tdp1-/-;hTDP1 cells + 20 nM CPT, ATP luminescence, 48 h | 420,000 compounds, 12% hits | AID 686979, 2013; also: nearly all actives have a fitted effect of over 55% in size
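Chicken DT40 Tdp1-/- cells complemented with human TDP1, 400 cells/well, exposed to compounds plus 20 nM camptothecin for at least 48 h at 37 C; viability read as ATP content by CellTiter-Glo luminescence.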
ASM inhibitor: Inhibitors of Secretory Acid Sphingomyelinase (S-ASM): qHTS | placental ASM, HMU-PC fluorogenic substrate, 60 min | Sphingomyelin phosphodiesterase (Homo sapiens), P17405 | AID 504937, 2011 | 340,000 compounds, 0.006% hits | Potency, µM (series often up to 57.5 µM), hits mostly inhibitors
Target sequence (P17405 47-631 limits assumed): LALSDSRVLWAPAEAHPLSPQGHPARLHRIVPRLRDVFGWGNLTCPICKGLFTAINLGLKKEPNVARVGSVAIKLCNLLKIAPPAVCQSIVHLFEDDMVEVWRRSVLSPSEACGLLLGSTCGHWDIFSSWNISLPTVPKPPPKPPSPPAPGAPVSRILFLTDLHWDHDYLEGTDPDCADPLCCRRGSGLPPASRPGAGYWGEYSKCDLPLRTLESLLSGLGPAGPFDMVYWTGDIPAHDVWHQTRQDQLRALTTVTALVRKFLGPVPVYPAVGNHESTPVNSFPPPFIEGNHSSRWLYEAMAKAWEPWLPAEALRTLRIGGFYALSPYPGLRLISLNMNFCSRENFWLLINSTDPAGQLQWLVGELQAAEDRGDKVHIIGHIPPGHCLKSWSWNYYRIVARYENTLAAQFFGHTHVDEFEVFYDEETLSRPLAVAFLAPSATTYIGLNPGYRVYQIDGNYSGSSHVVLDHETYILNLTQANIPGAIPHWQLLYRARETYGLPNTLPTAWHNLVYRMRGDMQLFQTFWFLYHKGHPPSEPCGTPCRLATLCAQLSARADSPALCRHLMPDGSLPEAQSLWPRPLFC
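Human placenta-derived ASM enzyme was preincubated with compound for 10 minutes at room temperature, then given fluorogenic substrate HMU-PC0 (9 uM final) for 60 minutes at 37 °C; a pH 10 stop preceded fluorescence reading at Ex 386/Em 447 nm.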
IL1B secr inh: qHTS for Inhibitors of Inflammasome Signaling: IL-1-beta AlphaLISA Primary Screen; THP-1 LPS/ATP IL-1B secretion, AlphaLISA, 16 h; hits give low values; activity change, % at 57.5 µM; 360,000 compounds, 4.7% hits; AID 743279, 2014; in the data active = activity change below about -50%; inconclusive = mostly about -30% to -49%
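Secreted IL-1B measured by AlphaLISA bead assay after 16 h compound exposure of THP-1 cells; compounds (final up to 57.5 uM) added 1 h before LPS (250 ng/mL) and ATP (1.25 mM) stimulation; lower signal means less secretion.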
TGFb inhibitor: qHTS for Inhibitors of TGF-b; Potency, µM (top dose mostly 46.1 µM), hits mostly inhibitors; AID 588855, 2011; 410,000 compounds, 1.2% hits; HepG2 CAGA-GFP TGF-b/SMAD3 reporter, GFP fluorescence, 18 h; TGF-beta stimulated, 500 pg/mL final; also: nearly all actives have a fitted effect of over 65% in size
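HEPG2 CAGA-GFP reporter cells (1000/well, DMEM with 1% FBS) received compounds, then recombinant TGF-beta at 500 pg/mL final for 18 hours at 37 degrees C. Per-cell GFP summed per well was normalised to unstimulated and stimulated DMSO controls before curve fitting.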
Hits are given with their value; . = inactive; ? = inconclusive; / = not tested or not shown; ! = not confirmed by another sample. Unless noted, calls follow the shape of the dose curve; as a rule, active = well fitted curve in the direction sought with a large enough effect; inconclusive = small, poorly fitted or top-dose-only effect, or another doubt; inactive = no such curve, though single readings can be large; an effect the other way counts as inactive or inconclusive.

SMILES	TDP1 cell noCPT	HepG2 viability	TDP1 cell CPT	ASM inhibitor	IL1B secr inh	TGFb inhibitor
Cc1ccc(-c2n[nH]c(=O)c3ccccc23)cc1S(=O)(=O)NCC1CCCO1 (stereo not given)	?	.	?	.	.	.
Cc1onc(-c2ccccc2Cl)c1C(=O)OCN1C(=O)c2ccccc2C1=O	?	.	.	.	.	.
CC(C)NC(=O)CSc1nnc2sc3ccccc3n12	.	.	.	.	.	.
COC(=O)c1cc(=O)n(Cc2ccco2)c(=Nc2ccc(F)c(Cl)c2)s1	13µM	.	16µM	.	-105	13µM
Oc1c(C(c2ccccc2F)N2CCN(Cc3ccccc3)CC2)sc2nc(-c3ccco3)nn12 (stereo not given)	.	.	.	/	/	?
CCS(=O)(=O)N1CC(=O)N(c2ccc(Cl)cc2C)C(C)(C(=O)NC2CCCCCC2)C1 (stereo not given)	?	.	?	/	/	.
Cc1c(N2C(=O)/C(=C3\C(=O)N(CC(=O)O)c4ccccc43)SC2=S)c(=O)n(-c2ccccc2)n1C	?	.	?	.	.	.
O=C(COc1ccc(Cl)cc1)NCc1nnc(SCC(=O)N2CCCCCC2)o1	.	.	?	.	.	.
COc1ccccc1N(C)S(=O)(=O)c1ccc(C(=O)OCC(=O)N2CCC2)cc1	?	.	?	.	.	.
S=c1[nH]nc(-c2ccccc2)n1/N=C/C=C/c1ccco1	?	.	?	.	.	.
CC(C)Cc1ccc(CN2CCCC(NC(=O)c3ccnn3C)C2)cc1 (stereo not given)	23.1µM	.	18.4µM	.	.	?
Cn1c2ccccc2c2c(C(=O)N3CCN(C(=O)c4ccco4)CC3)cn(C3CCCCC3)c(=O)c21	?	.	?	.	.	.
CC(C)(C)NC(=S)N1CCC2CC1c1c(Cl)cccc12 (stereo not given)	?	.	.	/	.	.
COc1ccccc1NC(=O)c1cc(S(=O)(=O)N2CCc3ccccc32)ccc1F	?	.	18µM	.	.	.
CCOC(=O)N1CCc2cc(OC)c(OC)c3c2c1cc1cc(OC)c(OC)cc13	12µM	.	?	.	.	.
CC1CCCCN1C(=O)CN1CCC(c2nc3ccc(Cl)cc3[nH]2)CC1 (stereo not given)	23.1µM	.	?	.	.	.
COC(=O)c1cc(Cl)ccc1NCC(N)c1ccccc1 (stereo not given)	?	.	18.4µM	/	?	?
COc1cccc(NC(=O)Cn2c(=O)n(-c3ccc(Cl)cc3)c(=O)c3oc4ccccc4c32)c1	?	.	?	/	/	?
COc1ccc(CNC(=O)CN(C)S(=O)(=O)c2ccc3c(c2)c(=O)n(C)c(=O)n3C)cc1	16µM!	.	?	.	.	?
CCc1ccc(NC(=O)c2ccc(Cn3nc(N4CCN(c5ccccc5)CC4)ccc3=O)o2)cc1	?	.	?	/	/	?
Cc1ccc(Cn2cc(C(=O)c3ccc4c(c3)OCO4)c(=O)c3cc(C)ccc32)cc1	23µM	.	?	/	/	.
Cc1ccc(S(=O)(=O)N2CCC(N3CCC(C)CC3)CC2)cc1	.	.	.	.	.	.
Cc1cc(C)cc(NC(=O)c2ccc3c(c2)nnn3C2CCCC2)c1	1.5µM	.	1.3µM	/	/	.
COc1cc(/C=N/NC(=O)CC23CC4CC(CC(C4)C2)C3)cc(Br)c1OCC(=O)N(C)C	18µM	.	21µM	.	.	?
C/C(=C\C(=O)c1ccc(Cl)s1)N(C)C	.	.	.	.	.	.
SMILES	TDP1 cell noCPT	HepG2 viability	TDP1 cell CPT	ASM inhibitor	IL1B secr inh	TGFb inhibitor
O=C(CSc1nc(C2CCCCC2)nc2ccccc12)N1CCCC1	?	.	?	.	-81	.
CC(=O)NCc1c(I)c(NC(C)=O)c(I)c(C(=O)O)c1I	.	/	.	/	/	/
CCCCN(C(=O)C1CCC(CNS(=O)(=O)c2cccc3nsnc23)CC1)c1ccccc1 (stereo not given)	20.6µM	.	?	/	/	?
O=C(c1ccc(Cl)cc1)C1CCN(C(=S)Nc2ccccc2)CC1	16.4µM	.	.	.	.	?
COC(=O)NC(=S)Nc1ccc(Oc2ccc(Cl)cc2Cl)c(Cl)c1	4.6µM	.	9.2µM	.	.	.
COc1ccc(N2CCN(C(=O)NC(=O)c3ccccc3)CC2)cc1	.	.	.	.	.	.
Cc1c(NC(=O)c2ccc(Cl)c([N+](=O)[O-])c2)cccc1-n1cnnn1	?	.	?	.	-99	.
Cc1ccc(-c2noc(C3CCN(C(=O)Nc4ccc(C#N)cc4)CC3)n2)o1	?	.	23.1µM	.	.	.
CCn1c(=NC(=O)c2ccc(N3C(=O)CCC3=O)cc2)sc2c(OC)ccc(OC)c21	?	.	23.1µM	.	.	.
CCOc1cc2[nH]c(=S)n(Cc3ccc(C)o3)c(=O)c2cc1OCC	.	.	29µM	.	.	.
Cc1ccc2nc(-c3cccc(Br)c3)c(Cc3cccc(Cl)c3)n2c1	18µM	.	?	/	.	?
O=C1CC[C@@H](O)CCN1CC[C@H](Sc1ccccc1)c1ccccc1	?	.	?	.	.	.
Cc1ccc(Sc2c(C)nn(C(=O)c3ccc(Br)cc3)c2C)cc1	.	.	.	/	/	.
CCc1ncc(CN2CCCC(C(=O)Nc3cccc(-c4cccc(C)c4)c3)C2)cn1 (stereo not given)	?	.	?	.	.	?
CCOC(=O)c1cc(-c2ccc(F)cc2)n(CCC(=O)Nc2nc3cc(C)c(C)cc3s2)c1C	?	.	?	/	/	?
Cc1ccccc1NC(=O)c1cc(S(=O)(=O)N2CCOCC2)cn1C	.	.	.	.	.	.
CSCCC(NC(=O)c1cccc([N+](=O)[O-])c1)c1nc2ccccc2[nH]1 (stereo not given)	.	.	.	.	.	.
Cc1ccc(NC(=O)CSc2nc3c(oc4ccccc43)c(=O)n2-c2ccc(F)cc2)c(C)c1	.	.	.	/	/	?
O=C1CC[C@@H](O)CCN1CC[C@H](Sc1ccc(Br)cc1)c1ccccc1	10µM	.	23µM	.	.	?
COc1ccc(-c2ccc([C@H]3[C@H]4C=CC[C@@H](C)[C@@H]4C(=O)N3Cc3ccccc3)c(F)c2)cc1OC	16.4µM	.	18.4µM	.	?	?
COCCNC(=O)COC(=O)c1ccc(OCC(=O)Nc2ccccc2OC)c(OC)c1	?	.	?	.	.	.
OCCC1CN(Cc2cccn2-c2nccs2)CCN1Cc1ccccc1 (stereo not given)	.	.	.	.	.	.
CCOC(=O)N1CCC(NC(=O)c2oc3c(C)c(C)ccc3c2C)CC1	?	.	20.6µM	.	.	?
CN(CC(=O)Nc1c(Cl)cccc1Cl)C(=O)c1ccccc1-c1nc2ccccc2s1	?	.	.	.	-52.7	.
Cc1ccc(S(=O)(=O)Nc2ccccc2-c2ccccc2)cc1	2.6µM	.	2.6µM	.	.	.
